# Experimental data reported in PubChem BioAssay AID1159506 (National Center for Advancing Translational Sciences (NCATS), 2015).
# Whole data set: some 59,000 sequences, median the read-out near -0.00055, cut for the lowest 2% near -2. Shown is part of a subset that was picked to be rich in the lowest values.
# Test: Identification of proteins required for the processing of the EWS-FLI1 nascent transcript;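 note: robust z of luciferase light less the median z of siRNAs with the same seed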
# Details: TC32 Ewing sarcoma NR0B1-luc vs CMV-luc (EWS-FLI1 target promoter against control promoter), 48 h; screened at 20 nM (by protocol)
# In short: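 Genome-wide siRNA screen (Ambion v4.1, three siRNAs per gene, 20 nM final, RNAiMax) in Ewing sarcoma TC32 cells carrying NR0B1-promoter or CMV-promoter luciferase; OneGlo luciferase read 48 h post-transfection. Data normalized, z-score-MAD transformed and seed-adjusted.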
row,Sequence,seed-corrected z-score
1,UCAGCAUCUUCCAUGAUAG against B3GNT4,-0.437
2,UUGACUAUAAGUGCGUCUC against KMT2E,-2.36
3,UGCUUGACAACUGGCCACC against RPL18AP4,-0.411
4,AAAGAAGGAAUUGAGAUUC against RAPGEF3,0.508
5,UUGGGUGCGAUCUGCAGAC against LINC00304,-0.536
6,AAACUUCUUGGGUUUCUAC against ZBTB8OSP1,0.246
7,AUCGGAUACCGUGAGAUCC against OXA1L,0.367
8,UUUUGUCCCGGAACAUGCG against BCR,-0.22
9,AUGCAAGUAACUGAGAUCG against CLEC14A,-1.2
10,UAUUCUGUAGGCUCAAAAC against KRTAP4-11,-3.43
11,UGUUGUAGUAGUAACGCAG against LOC390937,-3.19
12,ACAUAUAUAAGAAUAUCGG against ARL3,-0.177
13,AAAGUAGGACGAGAUGCCG against DDX51,1.06
14,AAAGUCAGCACUUCGAUCC against MCTP1,-2.38
15,UCAGGGUUAGAGGUAGUGG against SMCR8,0.401
16,UCCAUGUCAUGUAAAUUUC against MR1,-0.441
17,UUUGGGAUCUAUCAAUUUG against HNRNPDL,0.695
18,UUCUGACCAAGCAAACUCG against SF3B1,-2.7
19,UCGUCUAAAACCAGGAUGC against ABCC3,-0.496
20,UUGUAUACAAGUGUCCACC against KCTD6,-2.54
21,UGUUGUUUACGUUCGAUUG against ADD3,-0.745
22,AAUGGAUCCAAAGAGGCUA against KIFC2,0.744

row,Sequence,seed-corrected z-score
1,AUAGGUAUCAGGCACCCAG against GABRB2,1.35
2,UUUGUUGGGUCUAAGAUUG against RAB23,-0.849
3,UUCUGCACUCGAGUAAAGG against MAD2L1,0.536
4,UUUCGUAUAGAGCUUCUCC against DNAJC5B,-0.0232
5,UCUAGGAAAAGGACUCGGC against IKZF2,0.168
6,UUGGGAUUCAGGUUCCGCU against TCF3,-0.377
7,UGUCGUAUCUCUCUUCAUC against TNNI3,-0.115
8,UUUCUGUUCUUACAGGUGG against SRSF5,-1.33
9,UGAGGUACAGUGAACAAGG against TMEM110,-0.57
10,UCCGGUUUAUAUUUGGUGC against EPSTI1,-0.285
11,UAUGGGUUCAUCAGGCUCA against SH2D2A,-3.05
12,UUUGGGUCGUUGUACAUCU against AGBL4,-2.02
13,UUAUUGACACUUGUUCAAG against COX7A1,0.106
14,UUUGAGUAGAGCAGCAUCC against SENP3,-2.41
15,UCAGGAUCAAAAUCCAGUC against LTV1,-2.94
16,AAGUGGAACCGAUACUUCC against SPDYE14P,-0.205
17,AGUCUGAAUACCAUCCUUC against GATA1,-0.386
18,UUUGUGCAUGCUGUCGUUC against TNIP2,-0.335
19,UCCCGGUCUGCAUUCUUCC against PHKA1P1,-0.749
20,UCUAGAGUUAGGGUAUCUG against ARMC5,0.117
21,UGGGUAUGUAGUAAUCUCG against ADGB,-3.05
22,AUAGUUCGGAUCACAAUGC against NPSR1,0.18

row,Sequence,seed-corrected z-score
1,UGAGGACAAAGAAUCUUCC against MRPS18B,0.518
2,UUAGCAUCUGCAGCAUUCU against RBMY2DP,-0.255
3,UUUGUUCCAGGGAUGUACU against CYCS,0.577
4,AGAAGGAACAUGCGUGCAG against TTC34,1.38
5,AAGACUUCCAUCUAAGAUC against SLC39A11,-1.62
6,AUUGUGGUAGUAGUGUUGG against NUP62CL,-2.29
7,UGUACUUUGGAACUAGUCC against ENKUR,0.00323
8,UGCGAUUGAAUAUUCUACG against CSRNP3,-2.35
9,UUUGGGAUCAAAUCGGUGG against NAPSA,0.0625
10,UACCUUAACCAUCCGAUGC against WDR6,0.132
11,UCUGUAAACAGCUUGAUGA against GLP1R,-0.289
12,UUGUUCCUCAGGUCAAGUG against GAB2,1.13
13,UUCCUAAUAAACCCAGCGC against SOWAHD,-0.0823
14,UAACCUGCUCAAAAGAAUG against ACSL6,0.714
15,UUAGUGAUCUGAUAGUGGG against POGLUT1,0.238
16,UACGUACUCAUUCUUCAGG against CMC2,-0.986
17,UAAGAUUGGAGAGAUUGCC against SLC10A4,0.287
18,UAUAAGAAAUGGUUUUGUC against OR6C6,0.719
19,AUUGAUGUCAAUCACAUGC against PCDHGA3,-0.895
20,UUUUGGGUGUGGACCUUGC against NPFF,0.585
21,UCGGCGAUGUAGGAGAUGG against APBA2,0.0663
22,AUAGGGUUUUACAUGAGGC against MYLK,-0.272

row,Sequence,seed-corrected z-score
1,AUGGCUUCAACAAGCAUCU against HGH1,-0.109
2,AUUCUUAUCCAUCCGAUCC against CTTN,-0.272
3,UCUCUGAUGAGCAUUAAGG against ZNF26,-0.977
4,UAAACAAUACGUCAGUGCC against OR51T1,-0.809
5,AUACUUGACAUCACCAACC against CDKL2,-0.981
6,UCUAUAUCUCCGUAAUUCC against TRRAP,-2.5
7,AACCGAAGGAGAUUCCUGG against C8orf49,0.161
8,UAUUUGUUUCACCUCACUG against DNAJC8,1.25
9,AUAGUUUAUAAGUCCUAUC against CGRRF1,0.53
10,UGUCUAAUAAACAAGUUAC against DNA2,-0.418
11,UUGGUAUCAUCUUCUGUAG against PLXDC2,-0.075
12,UAGACGUGCACGAACACGC against MOB3A,-0.135
13,AAACCGUCCUUCCUCAUGC against IL16,0.0574
14,AAAGUUACUCUUCCAAACC against POC1A,-2.67
15,ACAUAGGUUGGGUCGAUCC against XYLT2,-1.65
16,UGUCUUCGCACUCUUAUCC against IFRD1,-2.25
17,AAUGCUCUCAGUUGAGAUG against C19orf44,-0.0313
18,AAAUCCACAAUCCAGGGAG against SPATA31E2P,0.176
19,UUGAUGUACAGAUACCAGG against BTBD18,-2.42
